Measurements reported in PubChem BioAssay (NCATS).
Unmarked numbers belong to inactive results. Records with an inconclusive call do not appear. Entries that show only a call come without a potency. The source made the active and inactive calls. Unless noted, the call rests on the fitted dose curve; in most records, active means well fitted cell-killing curve with a large enough effect; inconclusive means small, poorly fitted or top-dose-only effect; inactive means flat fitted curve, though single readings scatter.

What was measured:
[1] = Cell Viability - LYMP2-025 (AID 976); further: series mostly up to about 92 µM
Outline: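 CellTiter-Glo luminescence (cellular ATP) after 24 h compound exposure at 37 C; LYMP2-025 human lymphoblastoid cells, 2500/well, complete medium. Tetraoctylammonium bromide positive control. AC50 by Hill equation fit of qHTS concentration-response.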

[2] = Cell Viability - LYMP2-002 (AID 977); further: series mostly up to about 92 µM
Outline: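 Human lymphoblastoid cells, 2500/well, complete medium; 5 h 37 C settle; compound 24 h 37 C; CellTiter-Glo, 30 min RT; luminescence. Decrease in ATP = cytotoxicity; AC50 via Hill equation.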

[3] = Cell Viability - LYMP2-006 (AID 978);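 further: series mostly up to about 92 µM; cells exposed to compound for 24 hours; nearly all actives have a fitted effect of over 60% in size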
Outline: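 qHTS, 1536-well; 2500 cells/well, 5 hr 37 C; cpd 24 hr 37 C; CellTiter-Glo 30 min RT; luminescence. Tetraoctylammonium bromide pos. ctrl. AC50 via Hill eqn.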

[4] = Cell Viability - LYMP2-007 (AID 979);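 further: cells exposed to compound for 24 h before reading; nearly all actives have a fitted effect of over 60% in size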
Outline: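 qHTS cytotoxicity: 2500 cells/well, 5 hr 37 C settle, compound 24 hr 37 C, CellTiter-Glo 30 min RT, luminescence. Decrease in ATP = toxicity. AC50 by standard Hill equation; tetraoctylammonium bromide positive control.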

[5] = Cell Viability - LYMP2-010 (AID 981);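 further: cells exposed to compound for 24 hours at 37 °C; nearly all actives have a fitted effect of over 55% in size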; further: potency means the concentration at half of the fitted maximal effect
Outline: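 qHTS cytotoxicity, 1536-well: 2500 cells/well, 5 hr settle, 24 hr compound at 37 C, CellTiter-Glo 30 min RT, luminescence read. Decrease in ATP = toxicity; AC50 via standard Hill equation. Positive control tetraoctylammonium bromide.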

[6] = Cell Viability - LYMP2-012 (AID 982);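 further: cellular ATP by luciferase luminescence where a drop means cytotoxicity; cells exposed to compound for one day before reading; nearly all actives have a fitted effect of over 55% in size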
[7] = Cell Viability - LYMP2-014 (AID 983); further: series mostly up to about 92 µM; nearly all actives have a fitted effect of over 50% in size
Outline: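 2500 cells/well, 5 hr 37 C; cpd 24 hr 37 C, complete medium; CellTiter-Glo 30 min RT, luminescence; ATP loss = toxicity; AC50 via Hill eqn; tetraoctylammonium bromide positive control.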

[8] = Cell Viability - LYMP2-018 (AID 985); further: nearly all actives have a fitted effect of over 50% in size
Outline: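 2500 cells/well; 5 hr 37 C; cmpd 24 hr 37 C, complete medium; CellTiter-Glo 30 min RT; luminescence. Tetraoctylammonium bromide positive control. AC50 via Hill fit.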

[9] = Cell Viability - LYMP2-020 (AID 986); further: series mostly up to about 92 µM; nearly all actives have a fitted effect of over 55% in size
Outline: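 qHTS, 2500 cells/well; 5 hr then 24 hr compound exposure, 37 C; CellTiter-Glo luminescence after 30 min RT; ATP decrease taken as cytotoxicity; AC50 via Hill equation; tetraoctylammonium bromide positive control.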

[10] = Cell Viability - LYMP2-022 (AID 987); further: nearly all actives have a fitted effect of over 55% in size
Outline: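 Luminescent ATP read-out (CellTiter-Glo, 30 min, RT) after 24 hr, 37 C compound exposure of 2500 human lymphoblastoid cells/well in complete medium. Cytotoxicity taken as concentration-dependent ATP loss; AC50 from standard Hill equation.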

[11] = Cell Viability - LYMP2-024 (AID 988); further: nearly all actives have a fitted effect of over 60% in size; further: potency means the concentration at half of the fitted maximal effect
Outline: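 ATP-based luminescence (CellTiter-Glo, 30 min RT) after 24 h compound exposure at 37 C of 2500 lymphoblastoid cells/well; decrease in ATP taken as cytotoxicity. qHTS concentration-response fitted to standard Hill equation for AC50.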

[12] = Cell Viability - LYMP2-026 (AID 989); further: nearly all actives have a fitted effect of over 50% in size
Outline: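 qHTS cytotoxicity: 2500 cells/well, 5 hr 37 C, compound 24 hr 37 C, CellTiter-Glo 30 min RT, luminescence. Tetraoctylammonium bromide positive control. AC50 via standard Hill fit.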

[13] = Cell Viability - LYMP1-002 - Assay at 24 hr (AID 993)
Outline: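 CellTiter-Glo luminescence (intracellular ATP) after 24 h compound exposure, 37 C, in LYMP1-002 human lymphoblastoid cells; decreased ATP taken as cytotoxicity. AC50 from standard Hill fit of concentration-response curves.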

[14] = Cell Viability - LYMP1-002 - Assay at 40 hr (AID 994); further: nearly all actives have a fitted effect of over 60% in size
Outline: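 qHTS cytotoxicity; 2500 cells/well, 5 hr 37 C settle, compound 40 hr 37 C. CellTiter-Glo, 30 min RT, luminescence (ATP). Concentration-response, Hill fit → AC50. Pos. ctrl tetraoctylammonium bromide.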

[15] = qHTS Assay for Identification of Small Molecule Inducers of Hypoxia Response (AID 2120; active means well fitted curve in the direction sought with a large enough effect in the signal ratio, with a control signal flat, not every such curve was filed as active; the % refers to the signal ratio)
Outline: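 Read-out: CCF4 FRET emission ratio 460nm/530nm (excitation 405nm), converted to %Activity, with AC50 fitted across a compound titration. ME-180 cells carried an HRE-driven beta-lactamase reporter; compound exposure 17 h, 37 degrees C.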

[16] = target: Estrogen receptor (Homo sapiens) (UniProt P03372); assay: qHTS assay for small molecule antagonists of estrogen receptor alpha signaling (AID 588513; active means well fitted curve in the direction sought with a large enough effect in the signal ratio, with a control signal flat, not every such curve was filed as active; the % refers to the signal ratio)
Estrogen receptor (Homo sapiens), sequence (P03372 whole entry, looked up): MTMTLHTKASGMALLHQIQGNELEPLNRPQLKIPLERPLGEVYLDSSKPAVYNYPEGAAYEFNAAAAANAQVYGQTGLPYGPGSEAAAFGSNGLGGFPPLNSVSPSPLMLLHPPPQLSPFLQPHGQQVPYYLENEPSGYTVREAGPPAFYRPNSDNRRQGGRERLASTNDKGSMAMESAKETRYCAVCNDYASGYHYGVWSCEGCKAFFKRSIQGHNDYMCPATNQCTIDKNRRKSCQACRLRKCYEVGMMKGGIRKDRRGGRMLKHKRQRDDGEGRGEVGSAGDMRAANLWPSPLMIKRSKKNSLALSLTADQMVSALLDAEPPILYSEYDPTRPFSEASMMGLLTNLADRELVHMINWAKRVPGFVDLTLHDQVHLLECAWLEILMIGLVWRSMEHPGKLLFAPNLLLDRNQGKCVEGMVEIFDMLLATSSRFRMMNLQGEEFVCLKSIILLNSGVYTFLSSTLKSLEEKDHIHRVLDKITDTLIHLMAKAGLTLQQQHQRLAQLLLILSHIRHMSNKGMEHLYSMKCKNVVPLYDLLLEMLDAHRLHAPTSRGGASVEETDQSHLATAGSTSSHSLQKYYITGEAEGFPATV
Outline: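 Beta-lactamase reporter, antagonist mode, HEK 293 GripTite cells; 0.5nM E2 stimulus, 18 h, 37 C; CCF4 dye 2 h RT; fluorescence. IC50 and efficacy from Hill fits, normalized to E2 and DMSO.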

[17] = target: Estrogen receptor (Homo sapiens) (UniProt P03372); assay: qHTS assay for small molecule agonists of estrogen receptor alpha signaling (AID 588514; calls by dose curve; further: nearly all actives have a fitted effect of over 70% in size)
Outline: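 Read-out: CCF4 fluorescence from a beta-lactamase reporter in ER-alpha-UAS-bla HEK 293 cells after 18 hrs of compound exposure at 37 C. Normalized to 20 nM 17-beta-estradiol (100%) and DMSO (0%).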

[18] = Cell Viability - LYMP2-016 (AID 984)
Outline: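 qHTS, 1536-well: 2500 LYMP2-016 cells/well, 5 hr 37 C, compound added, 24 hr 37 C, CellTiter-Glo 30 min RT, luminescence. Tetraoctylammonium bromide positive control. AC50 via Hill fit.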

[19] = Cell Viability - LYMP2-008 (AID 980); further: nearly all actives have a fitted effect of over 60% in size
Outline: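 Luminescent ATP read-out (CellTiter-Glo, 30 min RT) after 24 hr compound exposure at 37 C of human lymphoblastoid cells in complete medium. Decrease in ATP taken as cytotoxicity; AC50 derived by standard Hill fit of qHTS concentration-response data.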

Row | Structure (SMILES) | Potency [1] | Potency [2] | Potency [3] | Potency [4] | Potency [5] | Potency [6] | Potency [7] | Potency [8] | Potency [9] | Potency [10] | Potency [11] | outcome [12] | Potency [13] | Potency [14] | outcome [15] | outcome [16] | Potency [17] | Potency [18] | Potency [19]
1 | CC(C)(C)c1ccc(OCC2CO2)cc1 (configuration not stated) | inactive | inactive | inactive | inactive | inactive | inactive | inactive | inactive | inactive | inactive | inactive | inactive | inactive | inactive | inactive | inactive | inactive |  | 
2 | NC(=O)NC(N)=O | inactive | inactive | inactive | inactive | inactive | inactive | inactive | inactive | inactive | inactive | inactive | inactive |  | inactive | inactive | inactive | inactive | inactive | 
3 | Cc1cc(C(=O)O)ccc1[N+](=O)[O-] | inactive | inactive | inactive |  | inactive | inactive | inactive | inactive | inactive | inactive | inactive | inactive |  | inactive | inactive | inactive |  | inactive | inactive
4 | CCCCCCCCC | inactive | inactive |  | inactive | inactive | inactive | inactive | inactive | inactive | inactive | inactive |  | inactive | inactive | inactive | inactive | inactive | inactive | inactive
5 | O=Nc1ccc(NO)cc1 | inactive | inactive | inactive |  | 50.1 µM (active) |  | inactive |  |  |  | 39.8 µM (active) | inactive | inactive |  | inactive | inactive |  |  | inactive
6 | COc1ccc(N)c(OC)c1 | inactive | inactive |  | inactive | inactive | inactive | inactive |  | inactive | inactive | inactive | inactive | inactive | inactive | inactive | inactive | inactive |  | inactive
7 | CCN(CC)c1cccc(O)c1 | inactive | inactive |  | inactive | inactive |  | inactive | inactive | inactive | inactive | inactive | inactive | inactive | inactive | inactive | inactive |  |  | inactive
8 | C=C(C)OC(C)=O | inactive | inactive |  | inactive | inactive | inactive | inactive |  | inactive | inactive | inactive | inactive | inactive | inactive | inactive | inactive | inactive |  | inactive
9 | CC(C)(c1cc(Br)c(OCC(Br)CBr)c(Br)c1)c1cc(Br)c(OCC(Br)CBr)c(Br)c1 (configuration not stated) | inactive | inactive | inactive |  | inactive |  | inactive | inactive | inactive | inactive | inactive |  | inactive | inactive | inactive | inactive | inactive | inactive | inactive
10 | O=Cc1ccc(CO)o1 | inactive | inactive | inactive | inactive | inactive | inactive | inactive | inactive | inactive | inactive | inactive |  | inactive | inactive | inactive | inactive |  | inactive | inactive
11 | Nc1cccc2c(=O)[nH][nH]c(=O)c12 | inactive | inactive |  | inactive | inactive | inactive | inactive | inactive | inactive | inactive | inactive | inactive | inactive | inactive | inactive | inactive | inactive | inactive | 
12 | [O-]/[N+](=N\O)c1ccccc1 | inactive | inactive | inactive | inactive | inactive | inactive | inactive | inactive | inactive | inactive | inactive | inactive | inactive | inactive | inactive |  | inactive | inactive | inactive
13 | Cc1ccccc1C(N)=O | inactive | inactive |  | inactive | inactive | inactive |  | inactive | inactive | inactive | inactive | inactive |  | inactive | inactive | inactive | inactive | inactive | inactive
14 | CC=C(Cl)Cl | inactive | inactive | inactive | inactive | inactive | inactive | inactive | inactive | inactive | inactive | inactive | inactive | inactive | inactive | inactive | inactive |  | inactive | inactive
15 | C=C(C)C(N)=O | inactive | inactive | inactive | inactive | inactive | inactive | inactive | inactive | inactive | inactive | inactive | inactive | inactive | inactive | inactive | inactive |  | inactive | inactive
16 | COc1cccc2sc(N)nc12 | inactive | inactive | inactive |  | inactive |  |  | inactive | inactive | inactive | inactive | inactive |  | inactive | inactive | inactive | inactive |  | inactive
17 | CC(CCl)OC(C)CCl (configuration not stated) | inactive | inactive |  | inactive | inactive |  | inactive | inactive | inactive | inactive | inactive | inactive | inactive | inactive | inactive | inactive | inactive | inactive | inactive
18 | CCNS(=O)(=O)c1ccc(C)cc1 | inactive | inactive |  | inactive | inactive | inactive | inactive | inactive | inactive | inactive | inactive | inactive |  | inactive | inactive | inactive | inactive |  | inactive
